Records with an inconclusive call do not appear. The source holds several records for some structures; these can differ, active in one and inactive in another. The source made the active and inactive calls. The call rests on the fitted dose curve.
Assay: qHTS assay to identify small molecule antagonists of the sonic hedgehog signaling (Shh) pathway (AID 1259369); further: nearly all actives have a fitted effect of over 45% in size
Conditions: NIH/3T3 Gli1-Luc reporter, Shh antagonist, luminescence 24 h; series mostly up to 92.4 µM
From the text: U.S. Tox21 Program National Center for Advancing Translational Sciences [NCATS] NIH Chemical Genomics Center [NCGC] U.S. Environmental Protection Agency [EPA] National Institutes of Environmental Health Sciences [NIEHS] National Toxicology Program [NTP] U.S. Food and Drug Administration [FDA] Tox21 Assay Overview: The sonic hedgehog (Shh) pathway is essential for normal embryonic development. Dysregulation of the Shh pathway can cause severe developmental defects in organs. Therefore chemicals that interfere with the pathway are potential developmental toxicants. A cell line designated 3T3Gli1-Luc (DMB/OARSA/CFSAN/FDA, Laurel, MD), a NIH/3T3 derived clone containing stably integrated Gli1-Luc reporter is used to detect chemical interference of the Shh pathway, by changes in the expression of the firefly Luc gene under the control of the Gli1 transcriptional response element. This cell line was used to screen Tox21 libraries for identifying and prioritizing the potential developmental toxicants that interfere Shh pathway. Conditioned medium-stimulated mode was used to screen for chemicals inhibiting Shh signaling.
Tox21 Assay Protocol Summary: 3T3 Gli1-Luc cells were dispensed at 2,000 per well in 5uL of culture medium into white solid bottom 1536-well plates (Greiner Bio-One, Monroe, NC) using a Multidrop Combi (Thermo Scientific, Waltham, MA) dispenser. The assay plates were incubated at 37 C and 5% CO2 for 4hr, and then 23nL of compounds dissolved in DMSO and positive control were transferred using a Pintool station (Wako, San Diego, CA). The compound transfer was followed by the addition of 1ul conditioned medium or assay buffer using two separate tips of Flying Reagent Dispenser (FRD, Aurora Discovery, San Diego, CA). The assay plates were incubated at 37C and 5% CO2 for 24hr. For luciferase read, 4uL of Amplite Luciferase reporter gene assay reagent (AAT Bioquest, Inc. Sunnyvale, CA) was added to each well of the assay plates using FRD and incubated at room temperature for 30min. The luminescence signal was measured using a ViewLux plate reader (Perkin Elmer, Shelton, CT).
Potency means the concentration at half of the fitted maximal effect.

| Compound | Potency |
| --- | --- |
| O=CC(Br)(Br)Br | 24.3 µM (active) |
| Clc1ccc(-c2ccccc2)cc1 | inactive |
| C1CCC2CCCCC2C1 (stereo not given) | inactive |
| COC12CC[C@@]3(C[C@@H]1C(C)(O)C(C)(C)C)[C@H]1Cc4ccc(O)c5c4[C@@]3(CCN1CC1CC1)[C@H]2O5 (stereo not given in full) | 4.82 µM (active) |
| Clc1ccc(C(c2ccc(Cl)cc2)C(Cl)(Cl)Cl)cc1 | 27.5 µM (active) and inactive |
| CC(C)Oc1cccc(NC(=O)c2ccccc2C(F)(F)F)c1 | 2.17 µM (active) |
| [CH3][Hg][Cl] | 34.3 µM (active) |
| CCCCCCCCCCBr | inactive |
| Clc1ccc(C(c2ccccc2Cl)C(Cl)(Cl)Cl)cc1 (stereo not given) | inactive |
| CCCCOP(=O)(CCCC)OCCCC | inactive |
| O=C1c2ccccc2C(=O)C1C(=O)C(c1ccccc1)c1ccc(Cl)cc1 (stereo not given) | 54.5 µM (active) |
| CCCOCC(=Nc1ccc(Cl)cc1C(F)(F)F)n1ccnc1 | 9.68 µM (active) |
| O=c1[nH]c2ccccc2n1CCCN1CCC(n2c(=O)[nH]c3cc(Cl)ccc32)CC1 | 4.22 µM (active) |
| NNC(=O)c1ccccc1 | 31.5 µM (active) |
| C[C@H]1CC[C@@H]2[C@@H](C)[C@H]3[C@H](C[C@H]4[C@@H]5CC=C6CC(O[C@@H]7O[C@H](CO)[C@H](O)[C@H](O[C@@H]8O[C@H](CO)[C@@H](O)[C@H](O)[C@H]8O)[C@H]7O[C@H]7O[C@@H](C)[C@H](O)[C@@H](O)[C@H]7O)CC[C@]6(C)[C@H]5CC[C@]34C)N2C1 (stereo not given in full) | inactive |
| N#CCCO | inactive |
| O=[N+]([O-])c1c2ccccc2cc2ccccc12 | 67.8 µM (active) |
| Nc1ccc([N+](=O)[O-])cc1Cl | inactive |
| CC(C)CCCCCOC(=O)c1ccccc1C(=O)OCCCCCC(C)C | 17 µM (active) |
| CC(C)CC(C)(c1ccc(O)cc1)c1ccc(O)cc1 | 27.4 µM (active) |

| Compound | Potency |
| --- | --- |
| Clc1ccc(COC(Cn2ccnc2)c2ccc(Cl)cc2Cl)cc1 (stereo not given) | 11.4 µM (active) |
| N#CCc1ccc(Cl)cc1 | inactive |
| CC1(c2ccc(Oc3ccccc3)cc2)OC(=O)N(Nc2ccccc2)C1=O (stereo not given) | 6.15 µM (active) |
| O=[N+]([O-])O.O=[N+]([O-])O.[Cd] | 1.72 µM (active) |
| ClCc1ccccc1CCl | inactive |
| COP(N)(=S)OC | inactive |
| [Cl][Sn]([c]1ccccc1)([c]1ccccc1)[c]1ccccc1 | 0.206 µM (active) |
| Cc1cc(Cl)ccc1O[C@H](C)C(=O)O | inactive |
| [Hg+2].[I-].[I-] | 0.545 µM (active) |
| CCCN(CCC)c1c([N+](=O)[O-])cc(S(N)(=O)=O)cc1[N+](=O)[O-] | 4.86 µM (active) |
| N#Cc1ccccc1N | inactive |
| Clc1ccc(CO/N=C(\Cn2ccnc2)c2ccc(Cl)cc2Cl)c(Cl)c1 | 4.73 µM (active) |
| CC1(C)C(/C=C(\Cl)C(F)(F)F)C1C(=O)OC(C#N)c1cccc(Oc2ccccc2)c1 (stereo not given) | inactive |
| NC(=O)c1ccc(N)nc1 | inactive |
| CN(C)CCc1c[nH]c2ccc(O)cc12 | 8.43 µM (active) |
| c1ccc2cc3c(cc2c1)-c1cccc2cccc-3c12 | inactive |
| C=CC(=O)OCC(COC(=O)C=C)(COC(=O)C=C)COC(=O)C=C | 6.86 µM (active) |
| CCCCCCCCCBr | inactive |
| C=COCCCl | inactive |
| N#CCCC(Br)(C#N)CBr (stereo not given) | 21.7 µM (active) |
